What was measured:
Experiment in all cases: log2 ratio of Biotin-Ahx-Ub-VS probe labelling (fragment/DMSO); higher = less target engagement (more negative = stronger competition), active = hit call of the paper (q ≤ 0.05, log2 ratio ≤ -1)
Details in all cases: compound concentration: 200 uM; treatment time: 3 h
ALG13 = target: T1, ALG13 (UniProt Q9NP73)
T1 sequence (whole entry): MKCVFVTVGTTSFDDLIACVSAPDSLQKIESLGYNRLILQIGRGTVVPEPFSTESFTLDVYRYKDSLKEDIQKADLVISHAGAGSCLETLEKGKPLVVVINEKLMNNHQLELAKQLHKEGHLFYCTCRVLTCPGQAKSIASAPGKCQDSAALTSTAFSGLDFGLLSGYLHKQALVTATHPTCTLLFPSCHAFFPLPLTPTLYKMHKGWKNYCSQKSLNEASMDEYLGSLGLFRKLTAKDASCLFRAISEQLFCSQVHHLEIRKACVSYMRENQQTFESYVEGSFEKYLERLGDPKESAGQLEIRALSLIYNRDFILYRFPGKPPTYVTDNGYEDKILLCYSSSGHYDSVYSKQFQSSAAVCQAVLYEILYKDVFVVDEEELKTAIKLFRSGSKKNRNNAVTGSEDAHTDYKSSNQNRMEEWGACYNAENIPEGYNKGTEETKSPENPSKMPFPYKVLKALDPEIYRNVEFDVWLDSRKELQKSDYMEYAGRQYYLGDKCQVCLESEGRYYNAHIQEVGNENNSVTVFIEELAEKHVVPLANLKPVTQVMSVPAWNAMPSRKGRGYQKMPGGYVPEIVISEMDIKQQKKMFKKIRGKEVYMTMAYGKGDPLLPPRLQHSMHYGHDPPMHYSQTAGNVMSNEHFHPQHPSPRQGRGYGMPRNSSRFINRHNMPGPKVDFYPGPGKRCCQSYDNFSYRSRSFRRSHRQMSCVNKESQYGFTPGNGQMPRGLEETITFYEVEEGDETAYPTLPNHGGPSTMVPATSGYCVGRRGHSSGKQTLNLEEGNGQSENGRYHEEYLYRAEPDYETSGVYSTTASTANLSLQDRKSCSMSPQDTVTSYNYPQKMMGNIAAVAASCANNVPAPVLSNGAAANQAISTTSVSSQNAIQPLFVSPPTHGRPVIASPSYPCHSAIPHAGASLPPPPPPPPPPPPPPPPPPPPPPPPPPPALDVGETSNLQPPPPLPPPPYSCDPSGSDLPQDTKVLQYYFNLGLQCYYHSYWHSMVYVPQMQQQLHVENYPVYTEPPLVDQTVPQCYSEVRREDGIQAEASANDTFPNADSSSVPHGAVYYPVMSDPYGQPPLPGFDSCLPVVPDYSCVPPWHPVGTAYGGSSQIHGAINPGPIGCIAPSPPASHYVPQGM
Summary of the method: (§1)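 Labelling with Biotin-Ahx-Ub-VS (0.5 µM final, 1 h) followed a 3 h triplicate treatment of HEK293T lysate (495 µg per sample, Tris/CHAPS/IGEPAL buffer with protease inhibitors) with fragment at 200 µM or vehicle. Labelled DUBs were NeutrAvidin-enriched, digested with LysC and trypsin, and run by diaPASEF LC-MS/MS. The values, average log2 fragment/vehicle ratios by unpaired t-test, come from global-median-normalised Spectronaut label-free quantities. Proteins with ≥2 unique peptides were used.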

ATXN3 = ATXN3 (UniProt P54252)
Summary of the method: as §1

BAP1 = target: T2, BAP1 (UniProt Q92560)
T2 sequence (whole entry): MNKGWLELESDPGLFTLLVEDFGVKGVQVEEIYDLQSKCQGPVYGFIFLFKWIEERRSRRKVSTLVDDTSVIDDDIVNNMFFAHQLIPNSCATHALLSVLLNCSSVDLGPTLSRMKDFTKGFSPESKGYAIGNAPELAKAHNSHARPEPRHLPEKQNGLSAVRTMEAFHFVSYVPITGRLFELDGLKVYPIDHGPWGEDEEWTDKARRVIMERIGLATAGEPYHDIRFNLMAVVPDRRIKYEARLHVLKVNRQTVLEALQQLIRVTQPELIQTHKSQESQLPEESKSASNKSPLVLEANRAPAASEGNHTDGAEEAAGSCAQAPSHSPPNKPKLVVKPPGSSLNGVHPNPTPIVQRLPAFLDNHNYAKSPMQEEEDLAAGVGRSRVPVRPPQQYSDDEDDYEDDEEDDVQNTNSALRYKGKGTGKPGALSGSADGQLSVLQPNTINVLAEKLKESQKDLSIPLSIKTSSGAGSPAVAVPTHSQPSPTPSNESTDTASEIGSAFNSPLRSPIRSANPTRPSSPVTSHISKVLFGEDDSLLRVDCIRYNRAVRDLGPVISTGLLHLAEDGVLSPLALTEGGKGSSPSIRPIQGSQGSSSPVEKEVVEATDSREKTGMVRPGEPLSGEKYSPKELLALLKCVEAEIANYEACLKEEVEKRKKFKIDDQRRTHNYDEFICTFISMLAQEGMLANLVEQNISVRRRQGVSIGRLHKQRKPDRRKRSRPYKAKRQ
Summary of the method: as §1

EIF3F = EIF3F (UniProt O00303)
Summary of the method: as §1

EIF3H = EIF3H (UniProt O15372)
Summary of the method: as §1

FAM105A = target: T3, FAM105A (UniProt Q9NUU6)
T3 sequence (whole entry): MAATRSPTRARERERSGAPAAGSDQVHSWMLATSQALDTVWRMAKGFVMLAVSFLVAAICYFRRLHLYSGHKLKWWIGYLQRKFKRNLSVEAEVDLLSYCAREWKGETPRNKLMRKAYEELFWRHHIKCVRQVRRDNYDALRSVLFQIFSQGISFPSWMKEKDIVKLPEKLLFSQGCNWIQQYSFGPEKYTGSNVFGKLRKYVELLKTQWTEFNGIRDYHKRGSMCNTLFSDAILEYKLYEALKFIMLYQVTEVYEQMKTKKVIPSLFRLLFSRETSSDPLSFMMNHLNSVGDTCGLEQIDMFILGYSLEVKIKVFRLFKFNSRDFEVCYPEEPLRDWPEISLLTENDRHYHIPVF
Summary of the method: as §1

OTUB1 = OTUB1 (UniProt Q96FW1)
Summary of the method: as §1

OTUD4 = target: T4, OTUD4 (UniProt Q01804)
T4 sequence (whole entry): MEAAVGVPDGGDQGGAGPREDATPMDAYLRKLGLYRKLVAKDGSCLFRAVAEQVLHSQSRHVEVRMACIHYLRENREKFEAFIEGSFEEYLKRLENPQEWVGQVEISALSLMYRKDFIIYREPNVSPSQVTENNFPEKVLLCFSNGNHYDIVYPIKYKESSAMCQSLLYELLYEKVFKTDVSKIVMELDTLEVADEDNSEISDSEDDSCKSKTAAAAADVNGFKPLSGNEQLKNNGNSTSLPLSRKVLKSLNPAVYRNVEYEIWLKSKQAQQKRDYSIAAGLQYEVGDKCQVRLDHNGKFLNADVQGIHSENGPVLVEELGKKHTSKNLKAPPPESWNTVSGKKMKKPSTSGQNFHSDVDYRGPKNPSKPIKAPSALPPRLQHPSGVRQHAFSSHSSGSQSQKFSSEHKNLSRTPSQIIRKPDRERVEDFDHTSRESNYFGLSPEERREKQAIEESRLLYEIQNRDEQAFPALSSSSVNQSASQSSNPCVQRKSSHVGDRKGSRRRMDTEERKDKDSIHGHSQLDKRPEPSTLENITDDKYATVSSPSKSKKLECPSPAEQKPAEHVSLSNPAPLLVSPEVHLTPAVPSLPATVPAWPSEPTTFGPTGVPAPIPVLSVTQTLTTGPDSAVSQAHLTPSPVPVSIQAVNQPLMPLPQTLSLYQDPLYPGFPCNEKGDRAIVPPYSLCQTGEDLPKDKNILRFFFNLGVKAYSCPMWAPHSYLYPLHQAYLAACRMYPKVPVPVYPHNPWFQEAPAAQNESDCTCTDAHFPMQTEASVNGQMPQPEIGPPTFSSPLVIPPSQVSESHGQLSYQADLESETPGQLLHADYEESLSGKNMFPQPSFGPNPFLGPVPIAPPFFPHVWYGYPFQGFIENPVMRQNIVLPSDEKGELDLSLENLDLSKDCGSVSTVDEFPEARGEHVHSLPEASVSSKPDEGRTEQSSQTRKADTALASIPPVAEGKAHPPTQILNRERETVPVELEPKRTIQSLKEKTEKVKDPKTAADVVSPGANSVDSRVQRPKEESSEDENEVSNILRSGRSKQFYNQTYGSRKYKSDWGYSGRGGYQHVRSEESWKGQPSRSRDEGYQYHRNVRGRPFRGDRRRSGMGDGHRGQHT
Summary of the method: as §1

OTUD5 = target: T5, OTUD5 (UniProt Q96G74)
T5 sequence (whole entry): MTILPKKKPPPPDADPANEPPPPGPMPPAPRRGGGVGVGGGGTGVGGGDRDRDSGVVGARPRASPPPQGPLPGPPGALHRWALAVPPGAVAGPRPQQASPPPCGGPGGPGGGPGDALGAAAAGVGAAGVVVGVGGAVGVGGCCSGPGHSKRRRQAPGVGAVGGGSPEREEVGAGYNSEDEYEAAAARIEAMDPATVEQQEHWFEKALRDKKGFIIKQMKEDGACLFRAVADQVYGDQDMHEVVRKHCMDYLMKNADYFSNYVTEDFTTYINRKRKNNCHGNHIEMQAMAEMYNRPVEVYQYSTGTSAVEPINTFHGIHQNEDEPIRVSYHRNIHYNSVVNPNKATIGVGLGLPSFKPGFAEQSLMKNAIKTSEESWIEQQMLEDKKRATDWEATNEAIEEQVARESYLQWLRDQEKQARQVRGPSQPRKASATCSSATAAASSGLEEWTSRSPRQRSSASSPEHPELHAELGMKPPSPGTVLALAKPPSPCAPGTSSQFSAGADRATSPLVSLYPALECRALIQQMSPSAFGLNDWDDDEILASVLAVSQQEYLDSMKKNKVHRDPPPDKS
Summary of the method: as §1

Measured: log2 ratio of Biotin-Ahx-Ub-VS probe labelling

Chain of EIF3H (O15372 whole entry): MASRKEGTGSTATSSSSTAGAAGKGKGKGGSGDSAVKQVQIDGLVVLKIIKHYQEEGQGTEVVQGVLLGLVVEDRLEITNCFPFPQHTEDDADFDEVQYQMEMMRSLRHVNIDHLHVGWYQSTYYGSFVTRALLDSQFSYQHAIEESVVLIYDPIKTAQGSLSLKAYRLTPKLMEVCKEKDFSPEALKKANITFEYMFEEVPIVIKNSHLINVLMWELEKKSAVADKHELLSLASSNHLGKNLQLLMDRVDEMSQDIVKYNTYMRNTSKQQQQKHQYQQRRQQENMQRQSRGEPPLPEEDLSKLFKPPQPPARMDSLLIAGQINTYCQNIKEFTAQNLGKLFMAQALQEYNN
Chain of EIF3F (O00303 whole entry): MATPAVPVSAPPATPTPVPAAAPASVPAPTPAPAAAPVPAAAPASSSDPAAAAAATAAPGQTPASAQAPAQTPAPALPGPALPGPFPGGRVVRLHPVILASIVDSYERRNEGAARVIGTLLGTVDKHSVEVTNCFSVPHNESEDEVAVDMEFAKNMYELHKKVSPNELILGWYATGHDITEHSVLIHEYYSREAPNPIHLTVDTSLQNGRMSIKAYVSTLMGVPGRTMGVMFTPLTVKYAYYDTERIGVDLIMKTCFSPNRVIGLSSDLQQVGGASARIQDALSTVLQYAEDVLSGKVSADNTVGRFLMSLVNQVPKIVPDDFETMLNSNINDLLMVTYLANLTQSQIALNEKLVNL
Chain of ATXN3 (P54252 whole entry): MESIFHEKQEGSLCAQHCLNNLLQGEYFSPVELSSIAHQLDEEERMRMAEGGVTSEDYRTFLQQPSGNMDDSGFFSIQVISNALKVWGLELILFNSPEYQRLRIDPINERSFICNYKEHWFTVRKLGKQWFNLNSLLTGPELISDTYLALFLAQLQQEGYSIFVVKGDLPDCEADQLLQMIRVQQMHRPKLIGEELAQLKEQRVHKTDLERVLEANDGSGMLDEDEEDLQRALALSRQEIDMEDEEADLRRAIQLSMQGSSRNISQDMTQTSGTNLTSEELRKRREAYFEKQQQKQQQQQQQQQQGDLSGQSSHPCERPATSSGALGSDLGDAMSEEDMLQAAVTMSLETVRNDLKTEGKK
Chain of OTUB1 (Q96FW1 whole entry): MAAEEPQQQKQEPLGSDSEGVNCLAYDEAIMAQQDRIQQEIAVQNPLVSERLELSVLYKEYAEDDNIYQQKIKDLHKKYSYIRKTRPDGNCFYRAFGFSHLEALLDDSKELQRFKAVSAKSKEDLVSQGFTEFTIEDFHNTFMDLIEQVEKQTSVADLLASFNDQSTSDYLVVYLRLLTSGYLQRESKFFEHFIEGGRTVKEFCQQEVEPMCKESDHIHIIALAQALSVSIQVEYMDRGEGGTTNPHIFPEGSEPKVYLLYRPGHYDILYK

Cl.O=C(CCl)N1CCn2ncc(O)c2C1
active: ATXN3 -1.69 | BAP1 -2.39
inactive: ALG13 0.326 | EIF3F -0.296 | EIF3H 0.21 | FAM105A -0.377 | OTUB1 -0.64 | OTUD4 -0.808 | OTUD5 -0.908

Reference: the supplement of paper PMC11732987, “Enantioselective OTUD7B fragment discovery through chemoproteomics screening and high-throughput optimisation” (Communications Chemistry, 2025)
